Bioassay records as filed in PubChem BioAssay.
Pf Dd2 growth: Plasmodium falciparum Dd2 growth inhibition; hit rate 4.3% among 120,000; Potency, µM (series often up to 28.9 µM), for the others: at the highest dose activity, negative = inhibition, usual class: inhibitors; P. falciparum Dd2 growth, SYBR Green, 72 h; AID 1347417; active = well fitted inhibition curve with a large enough effect;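 note: plate controls were DMSO vehicle for no effect and reference drug for full effect; nearly all actives have a fitted effect of over 65% in size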
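Infected erythrocytes (Dd2, 0.3% parasitemia, 2.5% hematocrit final) are added to compound in RPMI-1640/Albumax II medium, grown 72 h at 37C in low oxygen, then lysed with saponin/Triton-X containing SYBR Green and read by fluorescence.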
An asterisk follows results filed as active; i = inactive; [ ] = another dose, or the depositor's remark. The sample as a whole holds a higher share of hits than the screen did. Potency is the fitted concentration of half-maximal effect.

SMILES	Pf Dd2 growth
CCOc1ccc(NC(=O)Nc2cc3c(cc2N2CCCCC2)n(C)c(=O)n3C)cc1	-14.7%
O=C(Cc1ccc(F)cc1)N1CCC(c2n[nH]c(=O)n2-c2ccccc2)CC1	12.1%
Cc1cc(Cn2cc3c4c(cccc42)[C@H](CC(C)C)N[C@H](C(=O)NCc2nccs2)C3)no1	-7.1%
CCCCN1C(=O)c2ccccc2C(C(=O)NCc2ccncc2)C12CCCCC2 (configuration not stated)	-28.5%
Cc1ccc(C)c(NC(=O)N2CCCC2c2nncn2-c2ccccc2)c1 (configuration not stated)	0.9%
O=C(NC1CC1)C1CN(Cc2ccccc2)C(=O)N1 (configuration not stated)	14.8%[44.1 µM]
CCc1ccc(C(=O)N2CCC(N3C(=O)CCC3C(=O)NCc3ccccc3)CC2)cc1 (configuration not stated)	-14.1%
Cc1noc(C)c1CCC(=O)N1C[C@@H](CO)[C@H](c2ccccn2)C1	3.6%
COc1cncc(CN2CC[C@@H]3OCC(=O)N(Cc4ccccc4)[C@H]3CC2)c1	-9.4%[44.1 µM]
COc1ccc(-c2cc(N3CCCC(NC(=O)c4ccoc4)C3)n[nH]2)cc1 (configuration not stated)	-16.1%
O=C([C@@H]1C[C@H](F)CN1S(=O)(=O)Cc1ccccc1Cl)N1CCCCC1	-15.6%
Cc1noc(C)c1C(=O)NC1CCCc2c1[nH]c1c(Cl)cccc21 (configuration not stated)	-8.5%
Cc1ccccc1Nc1nn2c(=O)c3ccc(C(=O)N4CCCC(C)C4)cc3nc2s1 (configuration not stated)	i
CCOC(=O)c1c(C)oc2ncnc(Nc3cccc(C(F)(F)F)c3)c12	28.6%
CCc1ccc(C2CC(C(=O)NC(C)c3ccccc3)CN(C(=O)c3ccoc3)C2)cc1 (configuration not stated)	i
c1cnc2nc(C3CCCN3)[nH]c2c1 (configuration not stated)	-21.7%[44.1 µM]
O=C1N(Cc2ccccc2F)CCOC12CCN(Cc1ccc(F)cc1F)CC2	2.51µM*
O=C1[C@@H]2C[C@@H](CN2C2CCC2)Oc2ccccc2N1Cc1ccc(OC(F)(F)F)cc1	6.31µM*
CN(C)c1ncc2c(n1)C(C)(C(=O)NCCOc1ccccc1)CCC2 (configuration not stated)	-1.0%[44.1 µM]
O=C(C1CCCCC1)N1CC(F)(F)C[C@H]1c1nnc(C2CC2)o1	6.5%
CC(C)C1CN(c2ccc(C#N)cn2)CCC(=O)N1Cc1ccc(F)cc1 (configuration not stated)	-14.3%
O=C(CN1C(=O)NC(c2ccccc2)C2=C1COC2=O)NC1CCCC1 (configuration not stated)	-9.8%
CCc1ccc(C2Sc3ccccc3NC3=C2C(=O)c2ccccc23)cc1 (configuration not stated)	2µM*
CCc1ccc2nc(N3CCN(C(=O)c4ccco4)CC3)sc2c1	i
CCn1ccc(C(=O)N2CCOc3ccc(CCC(N)=O)cc3C2)n1	-22.6%
SMILES	Pf Dd2 growth
Cc1cc(NC(=O)Nc2nnc(N(C)C3CCCCC3)s2)ccc1Br	-23.5%[5.79 µM]
O=C(C[C@@H]1C[C@H]2O[C@H](CNCc3ccncc3F)[C@@H](O)[C@H]2O1)N1CCC(F)(F)C1	25.9%[44.1 µM]
O=C(Cc1c[nH]c2ncc(-c3ccccc3F)cc12)NCc1cccnc1	-2.4%[44.1 µM]
O=C(CCc1conc1-c1ccccc1)NCc1ccccc1F	-19.0%
CCOC(=O)N1CCN(C(=O)c2ccc3c(c2)N(Cc2ccccc2F)C(=O)c2ccccc2S3=O)CC1 (configuration not stated)	i
COC(=O)[C@H]1CN(C(=O)c2cccnc2)CCN1C(=O)CSC	-6.1%[44.1 µM]
CC1=C[C@@H](CN2CCCCC2)[C@H](C(C)C)C[C@H]1Cc1nnc(-c2cncn2C)o1	7.94µM*
CCOc1ccccc1NC(=O)c1sc2nc(C)cc(C)c2c1N	-11.3%
Cc1nc(-c2c3n(c(=O)n(CCOc4ccccc4)c2=O)CCCCC3)no1	10.9%
CN(C)C(=O)c1cc2c(s1)CCC(C(=O)N1CCN(c3ccccn3)CC1)C2 (configuration not stated)	i
COc1cccc(-c2cc(C(=O)Nc3ccc(F)cc3)[nH]n2)c1	2.51µM*
CC1=C(C(=O)Nc2ccccc2)C(c2ccccc2Cl)n2ncc(C(=O)Nc3cccc(C)c3)c2N1 (configuration not stated)	3.16µM*
CCc1nc2c(c(-c3ccc(O)cc3)n1)CCN(Cc1ccc(OC)cc1)CC2	2µM*
COc1ccc(C(=O)N2CCC3(CC2)CC(OCC2CC2)CCO3)cc1 (configuration not stated)	-9.4%
Cc1ccc(-n2nc(C(=O)N3CCN(c4cc(Cl)ccc4C)CC3)c(=O)n(C)c2=O)cc1	10µM*
CCOc1ccc(Nc2c(S(=O)(=O)c3ccc(C)cc3)cnc3cc(OC)c(OC)cc23)cc1	-27.9%
CC(C)C[C@@H]1N[C@H](C(=O)NC2CCCC2)Cc2cn(Cc3nccn3C)c3cccc1c23	-4.5%[44.1 µM]
CCCN(C)C(=O)Cc1ccc(N(Cc2ccc(C)cc2)C(=O)c2ccco2)cc1	-7.2%
CCCNC(=O)N1C[C@@H]2C(=O)N(C(CC)c3cccs3)C(=O)[C@@H]2C1 (some centres not stated)	-0.3%
O=C(NCc1ccccn1)C1CCN(c2nccc(-c3cccnc3)n2)CC1	-13.4%
C=CCOC(=O)Nc1nc2c(s1)C[C@@H]1[C@](C)(CO)[C@H](O)CC[C@@]1(C)[C@@H]2CC(=O)NC(C)C	-9.3%
COc1ccc(C(=O)N[C@H]2CO[C@H]3[C@@H]2OC[C@H]3OC(=O)Nc2ccccc2)cc1	-19.1%[44.1 µM]
O=S(=O)(c1cccnc1)N1CCC(c2nc(C3CC3)no2)C1 (configuration not stated)	38.1%
COc1ccc(-c2cc(C[C@@H]3C[C@H](NCc4ccncc4)C3(C)C)no2)cc1	-16.4%[44.1 µM]
COCCC(=O)N1CC[C@H](c2nc3ccccc3o2)C1	-10.4%[44.1 µM]
SMILES	Pf Dd2 growth
Cc1cc(NC(=O)Nc2csc3c2CCCC3)ccc1Br	12.6µM*
CCOC(=O)C1=C(C)N=C2SC=C(CC(=O)Nc3ccc(C)c(C)c3)N2C1c1cccc(OC)c1 (configuration not stated)	8.91µM*
COc1ccc(-n2nc3c(N4CCCC(C(=O)NCCc5ccc(C)cc5)C4)nnc(C)c3c2C)cc1 (configuration not stated)	8.91µM*
CS(=O)(=O)N1CCC(OC2CCN(C(=O)NCc3ccccc3)CC2)CC1	34.7%
COc1ccc(-c2nc(C3CC3)nc3c2CCN(Cc2ccnn2C)CC3)cc1	-1.2%
CNC(=O)[C@@H]1C[C@H](Oc2cccnc2)CN1C(=O)Cn1nc(C)cc1C	13.9%
COc1ccc(-c2nc3ccc(Cl)cn3c2Nc2ccc(C)cc2)cc1	-13.6%
COCCN1C(=O)c2ccccc2C(C(=O)Nc2nncs2)C12CCCCC2 (configuration not stated)	-21.1%
COc1cc(CNc2ccc3[nH]c(=O)[nH]c3c2)cc(Cl)c1OCc1ccccc1F	-16.7%
CCC(=O)Nc1cccc(C2OC(=O)N(Cc3ccc(C)cc3)C2C(=O)NCC2CC2)c1 (configuration not stated)	i
COc1cc(NC(=O)N2CCc3c(sc4c3CCCC4)C2c2ccccc2)cc(OC)c1OC (configuration not stated)	16.3%
O=C(c1c[nH]c2ccccc12)N1CCN(c2cc(-c3cccs3)[nH]n2)CC1	-14.5%
